Data published in PubChem BioAssay AID485275 (NMMLSC, 2010).
In all, about 330,000 compounds went through this assay and about 1,400 (0.42%) were called active.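 Rule for the calls: active = plate passing quality check with inhibition over a set limit, or well fluorescence over plate mean plus 4 SD; inactive = the rest.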 What follows is part of a selection rich in actives, with near analogues and random picks from the rest.

Assay: antifungal drug efflux pump blockers, triplex strains – S. cerevisiae, Nile Red, multiplex, primary screen (AID 485275);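 note: Nile Red retained in pooled yeast measured as flow cytometry median fluorescence; 0% = buffer negative control and 100% = Enniatin B positive control; higher means more Nile Red kept so more efflux inhibition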
Conditions: S. cerevisiae Candida pump triplex, at 10 µM, stronger effect = higher value

SMILES	inhibition
O=C(NN1C(=O)C2C3C=CC(O3)C2C1=O)c1ccncc1 (centres undefined)	0.07% (inactive)
O=C(COc1ccccc1F)NNC(=O)c1cc(Br)ccc1Cl	0.03% (inactive)
Cc1ccc(CN2CCN(Cc3cccc(C)n3)CC2CCO)cc1 (centres undefined)	-0.07% (inactive)
CCn1c(SCC(=O)NC2CC2)nnc1-c1ccccn1	-0.04% (inactive)
CN=C(c1ccccc1)c1c(C)cccc1C	23.6% (active)
NNC(=O)COc1ccc(C2SCCS2)cc1	0.52% (active)
CCOc1ccccc1/C=c1\sc2nc(-c3ccco3)nn2c1=O	3.16% (active)
CSCCC(NC(=O)c1ccccc1)C(=O)N1CCCCCCC1 (centres undefined)	0.05% (inactive)
CSCCC(NC(=O)COc1ccccc1)C(=O)OCCOc1ccc(Br)cc1 (centres undefined)	0.49% (active)
Cc1ccc(C(=O)Nc2nc3ccc(Cl)cc3s2)o1	-0.17% (inactive)
O=c1[nH]c2ccccc2n2c(-c3ccccc3)nnc12	0.01% (inactive)
CC(C)c1ccc2oc(=O)cc(CN3CCN(Cc4ccccc4)CC3)c2c1	-0.11% (inactive)
Cc1ccc2c(C)c(C(=O)N(C)Cc3ccncn3)oc2c1C	1.25% (inactive)
CCCCCC(=O)NC(=S)NNC(=O)c1ccc([N+](=O)[O-])cc1	0.09% (inactive)
Cc1ccccc1NC(=O)CSC(=O)c1ccccc1	-0.08% (inactive)
O=C(Cc1ccccc1Cl)N1CCN(c2ccccn2)CC1	-0.02% (inactive)
CCCCN1C(=O)/C(=C2/Sc3ccc(Cl)cc3N2CC)SC1=S	-0.02% (inactive)
CCCCN(C(=O)C(CCSC)N1C(=O)c2ccccc2C1=O)c1c(N)n(CCC)c(=O)[nH]c1=O (centres undefined)	-0.17% (inactive)
CCCSc1ccc([C@H]2N[C@@](Cc3ccccc3)(C(=O)OC)[C@H]3C(=O)N(C)C(=O)[C@@H]23)cc1	0.02% (inactive)
Nc1nc(O)c(CC(=O)O)s1	0.36% (inactive)

SMILES	inhibition
O=C(O)c1ccccc1-c1ccccc1C(=O)Nc1ccccc1Br	-0.16% (inactive)
CCCCCCCCCCCCCCCC(=O)OC/C=C(C)/C=C/C=C(C)/C=C/C1=C(C)CCCC1(C)C	1.61% (active)
CCCn1c2ccccc2c2cnn(CC(=O)NCCCN3CCCCC3CC)c(=O)c21 (centres undefined)	0.02% (inactive)
Cc1ccc(C(=O)Nc2ccn(C)n2)cc1	-0.02% (inactive)
CC(=O)N1c2ccccc2N(Cc2ccc([N+](=O)[O-])cc2)C(=O)C1(C)C	0.1% (inactive)
O=C1NC(=O)C2C1C(c1ccc([N+](=O)[O-])cc1)=NN2Cc1ccccc1 (centres undefined)	1.09% (active)
COc1ccc(-n2nnc3c(=O)n(CC(=O)N4CCC(Cc5ccccc5)CC4)cnc32)cc1	0.1% (inactive)
Cc1ccc(C(=O)COC(=O)CCN2C(=O)C3C4CCC(C4)C3C2=O)cc1C (centres undefined)	-0.13% (inactive)
CCc1ccc(OCC(=O)OCC(=O)c2c(N)n(C)c(=O)n(C)c2=O)cc1	-0.05% (inactive)
Cc1cccc(NC(=O)COc2ccccc2C)n1	1.07% (active)
O=C(CNC(=O)c1ccc(-c2ccccc2)cc1)OCc1ccc(Cl)cc1	17.2% (active)
CC(=C/c1ccccc1)/C=N/NC(=O)c1cc(C)oc1C	0.06% (inactive)
O=C(NN1C(=O)C2CCCCC2C1=O)c1ccco1 (centres undefined)	-0.1% (inactive)
CCOC(=O)C1CCN(C(=O)CN2C(=O)NC(C)(c3ccc4cc(OC)ccc4c3)C2=O)CC1 (centres undefined)	-0.03% (inactive)
Cc1cc(N(C)C)cc(C)[n+]1[O-]	-0.18% (inactive)
COc1ccc(CCNC(=O)C(=O)NCC2OCCN2S(=O)(=O)c2ccc(F)cc2)cc1OC (centres undefined)	0.07% (inactive)
O=S(=O)(c1ccc2c(c1)OCCO2)N1CCc2ccccc21	0.34% (inactive)
O=C(NCCc1ccccn1)c1cc(-c2ccc(Cl)cc2)nc2ccccc12	0.18% (inactive)
O=C(CCC1CCCN(C(=O)Cc2ccc(F)cc2)C1)N1CCN(c2ccccn2)CC1 (centres undefined)	-0.13% (inactive)
C/C(N)=C(/C#N)C(=O)COC(=O)c1cc(-c2ccccc2)nc2ccc(Br)cc12	0.06% (inactive)

SMILES	inhibition
CCOC(=O)c1c(N=CN(C)C)c(C#N)c2n1CCCC2	-0.18% (inactive)
CCC(=O)Nc1ccc(S(=O)(=O)Nc2c(NC)c3ccccc3oc2=O)cc1	0.02% (inactive)
CCc1ccc(NC(=O)Cn2ncn3c(cc4ccccc43)c2=O)cc1	0.97% (active)
Cc1ccc(-n2c(C)cc(/C=N\NC(=O)CC(=O)NC(C)C)c2C)cc1	-0.13% (inactive)
CCOC(=O)c1c(NC(=S)NC(=O)c2ccco2)sc2c1CCCC2	1.02% (active)
CCOC(=O)N1CCN(C(=O)C2CCN(S(C)(=O)=O)CC2)CC1	-0.13% (inactive)
CC(C)c1nnc(NC(=O)C2CCCN2S(=O)(=O)c2ccc(Cl)cc2)s1 (centres undefined)	-0.16% (inactive)
COc1ccc(Cc2nnc(SCC(=O)Nc3ccc(C)c(C)c3)o2)cc1OC	-0.04% (inactive)
Cc1ccc(/C=C(\C#N)C(=O)Nc2cccc3ncccc23)o1	6.65% (active)
O=C(COC(=O)COc1cc(Cl)c(Cl)cc1Cl)NC1CC1	0.12% (inactive)
O=C(CSc1nnc(-c2cnccn2)n1Cc1ccco1)c1ccc(Cl)c(Cl)c1	-0.1% (inactive)
Cc1ccc(S(=O)(=O)N2CC(C)N(S(C)(=O)=O)C2)cc1 (centres undefined)	-0.07% (inactive)
Cc1ccc(CS(=O)(=O)CCC(=O)NCc2ccc(F)cc2)cc1	0.01% (inactive)
COc1ccc(C(=O)C2CCCN(Cc3cccn3-c3ccccn3)C2)c(C)c1 (centres undefined)	0.98% (active)
O=C(Cn1c(COc2ccccc2)nc2ccccc21)Nc1cc(Cl)c(Cl)cc1Cl	0.72% (active)
COc1ccccc1NC(=O)[C@H](COCc1ccccc1)NC(=O)OC(C)(C)C	-0.12% (inactive)
CCN1CCN(c2ccc(S(=O)(=O)N3CCCCC3)cc2NC(=O)Cc2c(Cl)cccc2Cl)CC1	-0.36% (inactive)
Cc1cccc(NC(=O)COc2ccc(Br)cc2C)n1	-0.04% (inactive)
C=CCC[C@H](Cc1ccc(F)cc1)C(=O)OC[C@@H](Cc1c[nH]c2ccccc12)NC(=O)[C@H](CC=C)CC(=O)N[C@H](CO)Cc1ccccc1	-0.27% (inactive)
